# Measurements from PubChem BioAssay AID1490 (National Center for Advancing Translational Sciences (NCATS), 2009).
# The whole screen tested about 310,000 compounds, of which about 11,000 (3.5%) were called active. About 4% were inconclusive and are not listed. Shown is part of a subset that was picked to be rich in actives. Unmarked numbers belong to inactive results. The call rests on the fitted dose curve; in most records, active means well fitted inhibition curve with a large enough effect; inconclusive means small, poorly fitted or top-dose-only effect, or another doubt; inactive means no such curve, though single readings can be large or run the other way.
# Target: 4'-phosphopantetheinyl transferase ffp (Bacillus subtilis) (UniProt Q9F4F7)
# Assay: qHTS Assay for Inhibitors of Bacillus subtilis Sfp phosphopantetheinyl transferase (PPTase);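 further: the enzyme is Sfp with the accession as filed and its product quenches rhodamine fluorescence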;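 on largest response in the series, negative = inhibition: 0% = enzyme reaction without inhibitor and -100% = no enzyme wells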
# Settings: Biochemical Sfp PPTase activity
# Procedure, shortened: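 Fluorescence-quenching assay with 15 nM Sfp, 5 uM rhodamine-CoA and 12.5 uM BHQ-2-labelled ybbR peptide in pH 7.6 Hepes/MgCl2 buffer. Enzyme was pre-incubated with compound for 15 min at room temperature. Rate was taken from the 30-min fluorescence change (525/598 nm).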
# Potency means the concentration at half of the fitted maximal effect.
SMILES,"largest response in the series, negative = inhibition",Potency
COc1cc(C2C(C(=O)c3ccco3)=C(O)C(=O)N2c2cc(C)on2)ccc1OCc1ccccc1 (stereo unspecified),0.107%,
Cc1cc(=O)[nH]c(S)c1C#N,,2.24 µM (active)
CCc1ccc(NC(=O)C(=O)NNC(=O)c2cccs2)cc1,6.91%,
Cc1cc(SCC(=O)c2ccccc2)nc(SCC(=O)c2ccccc2)n1,11.4%,
CC(OC(=O)c1ccccc1N1C(=O)C2C3CCC(C3)C2C1=O)C(=O)c1ccccc1 (stereo unspecified),11.3%,
Cc1ccc(CNC(=O)C2(C(F)(F)F)C/C(=C\CCO)CCCO2)o1 (stereo unspecified),,50.1 µM (active)
O=S(=O)(NCCNS(=O)(=O)c1ccccc1)c1ccccc1,14.7%,
O=C1Nc2cc(C(=O)N3CCC(N4CCCCC4)CC3)ccc2S/C1=C\c1ccccc1,-28.2%,
C=CCSC1=C(C#N)C(c2cc(Br)c(O)c(OC)c2)CC(=O)N1 (stereo unspecified),,25.1 µM (active)
COc1ccc(OCc2n[nH]c(=S)n2N)cc1,-87.4%,
O=C(O)CC1=C(Nc2ccccc2)C(=O)N(c2ccccc2)C1c1ccc(Cl)cc1 (stereo unspecified),18.5%,
COc1cccc(CNC(=O)CCCC(=O)Nc2cccc([N+](=O)[O-])c2)c1,4.84%,
S=c1[nH]nc(-c2ccncc2)n1/N=C/c1ccccc1Cl,-1.85%,
COc1ccccc1NC(=O)CSc1nc2sc3c(c2c(=O)n1-c1ccccc1)CCN(C)C3,-13.2%,
COc1ccccc1C(=O)N1CC2(C)CC1CC(C)(C)C2 (stereo unspecified),23.6%,
O=S(=O)(c1cccc(Cn2nnc(-c3ccc(F)cc3)n2)c1)N1CCOCC1,3.33%,
Cc1nn2c(=O)cc(COC(=O)c3ccc(NC(=O)C(C)(C)C)cc3)nc2s1,18.9%,
O=S(=O)(c1ccc(Cl)s1)N1CCC2(CC1)OCCO2,23.5%,
C[C@@H]1O[C@@H](OC[C@H]2O[C@@H](Oc3cc(O)c4c(c3)O[C@H](c3ccc(O)c(O)c3)CC4=O)[C@H](O)[C@@H](O)[C@@H]2O)[C@H](O)[C@H](O)[C@H]1O,2.86%,
CC[C@]1([C@H]2O[C@@H]([C@@H]3O[C@](O)(CO)[C@@H](C)C[C@H]3C)C[C@H]2C)CC[C@@H]([C@]2(C)CC[C@@]3(C[C@@H](O)[C@@H](C)[C@@H]([C@H](C)[C@H](OC)[C@H](C)C(=O)O)O3)O2)O1,15.5%,
CC(C)(C)OC(=O)NCCCCC1=CC2=CC(=O)C(C)(OC(=O)c3cccs3)C(=O)C2=CO1 (stereo unspecified),-1.92%,
Cc1cc(OC(=O)c2ccc(OC(C)C)cc2)c([N+](=O)[O-])c(=O)[nH]1,16.6%,
Cc1ccc(S(=O)(=O)CC(=O)NC(C)c2ccccc2)cc1 (stereo unspecified),12.8%,

SMILES,"largest response in the series, negative = inhibition",Potency
O=C(Nc1nnc(S(=O)(=O)N2CCOCC2)s1)c1cccc(Br)c1,19.1%,
CCCOc1ccc(C2=CSC3=NCCN23)cc1Cl,16%,
N#Cc1cccc(-c2ccc3ncnc(NCc4cccs4)c3c2)c1,-14.8%,
O=[N+]([O-])c1ccc(O)c(/C=N/Nc2ccccc2[N+](=O)[O-])c1,-9.69%,
COC(=O)COc1ccc2c(c1C)O/C(=C\c1ccco1)C2=O,,50.1 µM (active)
FCOC(C(F)(F)F)C(F)(F)F,11.5%,
C/[N+]([O-])=C\c1ccc([N+](=O)[O-])o1,10%,
NS(=O)(=O)c1ccc(NC(=S)Nc2ccc(Br)c(Cl)c2)cc1,,56.2 µM (active)
CC1CCC(NS(=O)(=O)c2ccc3c(c2)n(C)c(=O)c(=O)n3C)CC1 (stereo unspecified),8.22%,
CCOC(=O)c1c(C)[nH]c2c1-c1ccccc1C(=O)C2=O,4.96%,
NC(=O)C[C@@H]1NC(=O)CNC(=O)c2cc([N+](=O)[O-])cc(I)c2NCCC(C(N)=O)NC1=O (stereo partly specified),-12.4%,
O=C(NC(=S)NC1CCS(=O)(=O)C1)c1cccc([N+](=O)[O-])c1 (stereo unspecified),-2.6%,
COc1ccccc1C(=O)NN1C(=O)C2C3C=CC(O3)C2C1=O (stereo unspecified),,56.2 µM (active)
CCc1nc(Nc2ccc(NC(C)=O)cc2)c2oc3ccccc3c2n1,3.27%,
CCO/C=C1\C(=O)N(c2ccc(OCC)cc2)C(=O)c2ccccc21,3.31%,
Cc1ccc(-c2cc(C(=O)N/N=C/C=C/c3ccco3)c3ccccc3n2)cc1C,,28.2 µM (active)
CN(C)/C=C1\C=C(c2ccccc2)OC1=O,,20 µM (active)
C[C@]12CC[C@@H]3C(=CCc4cc(O)ccc43)[C@@H]1CCC2=O,-11.9%,
COc1cc(C2NC(=O)NC(c3ccccc3)=C2C(C)=O)c(Br)cc1OCC(N)=O (stereo unspecified),18.5%,
NS(=O)(=O)c1cccc(NC(=O)CSc2nc3ccccc3n2-c2ccccc2)c1,,79.4 µM (active)
COc1cc(OC)c(NS(=O)(=O)c2cn(C)cn2)cc1Cl,14.3%,
COC(=O)Cn1c(O)c(N=NC(=O)OC)c2ccccc21,4.81%,
CC1CCCCN1C(=O)Cn1c(=O)oc2cc(S(=O)(=O)N3CCCCC3)ccc21 (stereo unspecified),10.7%,
